The values below come from PubChem BioAssay.

Calls of active or inactive are those of the source.

One assay deals with Albumin (Bos taurus) (UniProt P02769). Put plainly: compounds binding labelled BSA control protein – biochemical, small-molecule microarray, Alexa647 label, 635/667 nm fluorescence, artefact control for SMM control protein annotation, profiling panel (AID 1118).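 Further: score merges 667 nm emission intensity and signal-to-noise per printed compound spot.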 To be noted: BSA-A647 binding, fluorescence 635 nm, higher = more signal.
A short description of assay [1]: probe aXIP binding to arrayed compounds – biochemical, NeuroSMM set, 635/667 nm fluorescence, primary screen (AID 1119).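 Further: probe is the protein aXip251-270 applied at 1 µg/mL to compound-printed slides; binding of probe to printed compounds measured as 667 nm fluorescence plus signal to noise.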 To be noted: small-molecule microarray, higher = more signal, called active from +8 up or from −8 down.
Assay [2] in a line: probe aNOTCH3 binding on compound microarray – biochemical, small-molecule microarray, 635/667 nm fluorescence, primary screen (AID 1120).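 Further: probe is a biotin-tagged antibody raised against NOTCH3 rather than NOTCH3 protein; score merges spot fluorescence near 667 nm with spot signal to noise.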 To be noted: higher = more signal.
A short description of assay [3]: probe aNOTCH2 binding on compound microarray – biochemical, small-molecule microarray, 635/667 nm fluorescence, primary screen (AID 1121).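 Further: score merges feature fluorescence read at 667 nm with its signal to noise.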 As to conditions: higher = more signal.
Assay [4] has as its target Carbonic anhydrase 2 (Homo sapiens) (UniProt P00918). Put plainly: compounds binding carbonic anhydrase 2 – biochemical, small-molecule microarray, Alexa647-labelled CAII, profiling panel (AID 1122). As to conditions: CAII-A647 binding fluorescence, higher = more signal.
Assay [5] in a line: COS7 lysate on small-molecule microarray, probe aHis, 635 nm (AID 1123).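 Further: z-score combines 667nm fluorescence intensity with signal-to-noise per printed compound spot.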 As to conditions: COS7 cell lysate, fluorescence, higher = more signal.
The nature of assay [6]: probe aLAP1 signal on lysate-treated microarray – cell lysate, small-molecule microarray, COS7 lysate, primary screen (AID 1124).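 Further: lysate comes from COS7 cells expressing LAP1 and is applied at 0.3 µg/mL; score merges spot fluorescence near 667 nm with signal-to-noise over triplicate slides.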 To be noted: probe aLAP1, fluorescence, higher = more signal.
A further assay deals with Sam68 (KHDRBS1). Put plainly: compounds binding KHDRBS1 protein – biochemical, small-molecule microarray, 635 nm fluorescence, primary screen (AID 1125).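 Further: score merges 667 nm channel intensity with signal to noise over triplicate slides.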 To be noted: higher = more signal.
The subject of assay [7] is Chordin-like protein 2 (CHRDL2). The assay can be described thus: compounds binding chordin-like 2 – biochemical, small-molecule microarray, 635 nm fluorescence, primary screen (AID 1126).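 Further: printed compound slides probed with Chrdl2 protein at 4 µg/mL for 1 h at 4 C; score merges 667 nm emission intensity with signal to noise over three replicate slides.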 To be noted: fluorescence 635 nm, higher = more signal.
For assay [8], the target named is Concanavalin-A (Canavalia ensiformis) (UniProt P02866). The assay can be described thus: compounds binding concanavalin A lectin – biochemical, small-molecule microarray, Alexa647 label, 635 nm, artefact control for SMM control protein annotation, primary screen (AID 1127).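 Further: z combines 667 nm emission intensity with signal-to-noise across three replicate slides.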 To be noted: ConA-A647 binding fluorescence, higher = more signal.
Assay [9] in a line: compounds binding Alexa647 anti-His antibody – biochemical, small-molecule microarray, 635 nm fluorescence, artefact control for SMM control protein annotation, primary screen (AID 1128).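 Further: score merges feature fluorescence with signal-to-noise for each printed compound spot.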 To be noted: higher = more signal.
For assay [10], the system named is Human papillomavirus type 1a E7 protein (residues 1-88). Put plainly: HPV1a E7 small-molecule binders, primary screen, biochemical, small-molecule microarray, residues 1-88, 635 nm (AID 1129). As to conditions: small-molecule microarray binding, fluorescence 635 nm; higher = more signal.
In assay [11] the target is Focal adhesion kinase 1 (Homo sapiens) (UniProt Q05397). The assay can be described thus: PTK2 protein binding on printed compound slides – biochemical, small-molecule microarray, 635/667 nm fluorescence, BSA, DTT, primary screen (AID 1130).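 Further: composite of spot emission at 667 nm and signal to noise over triplicate slides.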 As to conditions: 635 nm fluorescence, higher = more signal.
For assay [12], the system named is Fibrinogen (Alexa647-labelled). The assay can be described thus: Alexa647-fibrinogen binding to printed small molecules – biochemical, small-molecule microarray, 635/667 nm fluorescence, artefact control for SMM control-protein annotation, profiling panel (AID 1131).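 Further: z-score merges 667 nm fluorescence with per-spot signal-to-noise over triplicate slides.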 To be noted: fibrinogen-A647 binding fluorescence, higher = more signal.
Assay [13] deals with Follistatin (Homo sapiens) (UniProt P19883). Put plainly: FST protein binding to printed compounds – biochemical, small-molecule microarray, 635/667 nm fluorescence, primary screen (AID 1132). As to conditions: 635 nm fluorescence, higher = more signal.
Assay [14] addresses Fibroblast growth factor 2 (Homo sapiens) (UniProt P09038). Put plainly: basic fibroblast growth factor binding to printed compounds – biochemical, small-molecule microarray, 635/667 nm fluorescence, primary screen (AID 1133). As to conditions: FGF2, fluorescence 635/667, higher = more signal.
A short description of assay [15]: JC-1 mitochondrial potential readout, lung cancer cells – cell-based, A549, JC-1 fluorescence, basal, 24 h, 100 nL, profiling panel (AID 1138).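 Further: A549 lung adenocarcinoma cells under basal conditions with no added stimulus; test concentration not given here.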 As to conditions: higher = more signal.
A further assay relates to Lefty1. The assay can be described thus: Lefty1 protein binding to printed compounds – biochemical, small-molecule microarray, 635/667 nm fluorescence, primary screen (AID 1139). To be noted: fluorescence 635/667, higher = more signal.
For assay [16], the system named is wheat germ agglutinin (Triticum aestivum), Alexa647-labelled. Put plainly: Alexa647-WGA lectin binding to printed small molecules – biochemical, small-molecule microarray, 635/667 nm fluorescence, artefact control for SMM control-protein annotation, profiling panel (AID 1140).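 Further: score merges 667 nm feature emission with signal to noise over triplicate slides.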 To be noted: WGA-A647 binding, 635 nm fluorescence, higher = more signal.
Assay [17] deals with Luciferin 4-monooxygenase (Photinus pyralis) (UniProt P08659). Put plainly: inhibition of purified Photinus pyralis luciferase – biochemical, luminescence, purified enzyme, 2006 set, primary screen (AID 1141).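 Further: cell-free assay with purified firefly luciferase at 100 ng per well in PBS; test concentration not given here.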 To be noted: purified firefly luciferase, SteadyGlo luminescence, 30 min; higher = more signal, called active from +8 up or from −8 down.
Chain of Luciferin 4-monooxygenase (Photinus pyralis) (P08659 whole entry, looked up): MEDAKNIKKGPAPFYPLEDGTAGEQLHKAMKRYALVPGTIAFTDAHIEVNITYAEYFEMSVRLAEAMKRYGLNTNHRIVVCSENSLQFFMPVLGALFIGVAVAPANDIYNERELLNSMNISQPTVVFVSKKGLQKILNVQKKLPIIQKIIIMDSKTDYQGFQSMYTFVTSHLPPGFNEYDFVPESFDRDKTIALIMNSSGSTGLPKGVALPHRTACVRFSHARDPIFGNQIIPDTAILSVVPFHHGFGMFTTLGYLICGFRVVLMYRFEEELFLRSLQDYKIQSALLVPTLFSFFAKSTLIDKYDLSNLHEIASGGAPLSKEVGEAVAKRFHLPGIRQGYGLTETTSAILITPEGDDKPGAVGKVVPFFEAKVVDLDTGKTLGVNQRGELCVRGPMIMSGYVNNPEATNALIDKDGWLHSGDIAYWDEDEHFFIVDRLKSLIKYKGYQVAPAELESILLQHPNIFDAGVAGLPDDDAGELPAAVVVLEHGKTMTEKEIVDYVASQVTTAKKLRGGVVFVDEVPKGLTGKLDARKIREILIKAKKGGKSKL

Chain of Concanavalin-A (Canavalia ensiformis) (P02866 whole entry, looked up): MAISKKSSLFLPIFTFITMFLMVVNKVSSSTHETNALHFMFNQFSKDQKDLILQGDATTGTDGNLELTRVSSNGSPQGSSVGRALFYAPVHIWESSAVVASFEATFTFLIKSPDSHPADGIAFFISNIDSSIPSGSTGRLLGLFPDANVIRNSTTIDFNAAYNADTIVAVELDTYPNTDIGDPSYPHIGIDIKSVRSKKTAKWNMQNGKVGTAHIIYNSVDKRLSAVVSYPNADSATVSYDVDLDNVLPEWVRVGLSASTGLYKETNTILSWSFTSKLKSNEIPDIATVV
Chain of Focal adhesion kinase 1 (Homo sapiens) (Q05397 whole entry, looked up): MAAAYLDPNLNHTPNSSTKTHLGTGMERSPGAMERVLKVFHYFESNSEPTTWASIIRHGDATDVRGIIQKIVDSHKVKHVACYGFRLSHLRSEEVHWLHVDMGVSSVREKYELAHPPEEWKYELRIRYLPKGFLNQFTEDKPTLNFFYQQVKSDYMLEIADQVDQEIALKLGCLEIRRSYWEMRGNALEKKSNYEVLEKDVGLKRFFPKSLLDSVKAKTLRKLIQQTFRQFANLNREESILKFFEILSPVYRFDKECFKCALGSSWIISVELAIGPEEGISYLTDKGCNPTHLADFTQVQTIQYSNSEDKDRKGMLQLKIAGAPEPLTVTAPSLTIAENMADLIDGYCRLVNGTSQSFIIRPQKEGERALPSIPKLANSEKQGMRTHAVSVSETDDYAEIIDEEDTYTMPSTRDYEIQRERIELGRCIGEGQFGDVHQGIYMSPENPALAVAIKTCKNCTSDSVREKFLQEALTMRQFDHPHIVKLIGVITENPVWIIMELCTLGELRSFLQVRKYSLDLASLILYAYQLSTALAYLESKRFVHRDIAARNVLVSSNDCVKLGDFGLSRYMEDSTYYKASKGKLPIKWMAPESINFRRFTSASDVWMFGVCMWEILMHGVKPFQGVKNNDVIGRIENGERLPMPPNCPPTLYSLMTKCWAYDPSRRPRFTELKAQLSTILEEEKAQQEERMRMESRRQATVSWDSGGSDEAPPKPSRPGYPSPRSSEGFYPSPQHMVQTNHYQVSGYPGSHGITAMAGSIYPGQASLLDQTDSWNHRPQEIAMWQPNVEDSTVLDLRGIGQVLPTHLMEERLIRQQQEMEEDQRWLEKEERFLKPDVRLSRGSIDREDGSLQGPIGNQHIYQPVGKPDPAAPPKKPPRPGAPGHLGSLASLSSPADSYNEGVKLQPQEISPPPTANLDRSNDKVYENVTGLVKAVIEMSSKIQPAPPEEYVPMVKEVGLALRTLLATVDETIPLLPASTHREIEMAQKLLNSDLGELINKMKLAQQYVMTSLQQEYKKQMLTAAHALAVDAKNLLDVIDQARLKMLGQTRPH
Chain of Fibroblast growth factor 2 (Homo sapiens) (P09038 whole entry, looked up): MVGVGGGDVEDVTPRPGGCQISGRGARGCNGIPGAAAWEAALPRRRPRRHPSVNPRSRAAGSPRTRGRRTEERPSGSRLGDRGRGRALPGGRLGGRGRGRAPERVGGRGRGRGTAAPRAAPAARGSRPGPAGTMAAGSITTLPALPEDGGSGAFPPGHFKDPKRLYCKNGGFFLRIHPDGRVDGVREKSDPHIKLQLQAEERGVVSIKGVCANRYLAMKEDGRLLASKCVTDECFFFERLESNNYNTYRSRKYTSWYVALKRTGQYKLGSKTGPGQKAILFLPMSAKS
Chain of Follistatin (Homo sapiens) (P19883 whole entry, looked up): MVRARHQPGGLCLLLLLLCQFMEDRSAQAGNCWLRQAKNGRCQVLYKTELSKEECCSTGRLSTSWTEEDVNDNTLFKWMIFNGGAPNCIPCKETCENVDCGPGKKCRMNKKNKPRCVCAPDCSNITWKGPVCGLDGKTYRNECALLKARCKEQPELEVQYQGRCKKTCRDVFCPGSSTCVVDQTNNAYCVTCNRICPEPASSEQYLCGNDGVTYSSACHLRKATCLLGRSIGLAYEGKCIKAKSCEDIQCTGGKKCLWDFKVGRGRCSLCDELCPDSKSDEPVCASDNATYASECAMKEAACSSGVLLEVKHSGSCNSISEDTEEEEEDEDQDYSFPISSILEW
Chain of Albumin (Bos taurus) (P02769 whole entry, looked up): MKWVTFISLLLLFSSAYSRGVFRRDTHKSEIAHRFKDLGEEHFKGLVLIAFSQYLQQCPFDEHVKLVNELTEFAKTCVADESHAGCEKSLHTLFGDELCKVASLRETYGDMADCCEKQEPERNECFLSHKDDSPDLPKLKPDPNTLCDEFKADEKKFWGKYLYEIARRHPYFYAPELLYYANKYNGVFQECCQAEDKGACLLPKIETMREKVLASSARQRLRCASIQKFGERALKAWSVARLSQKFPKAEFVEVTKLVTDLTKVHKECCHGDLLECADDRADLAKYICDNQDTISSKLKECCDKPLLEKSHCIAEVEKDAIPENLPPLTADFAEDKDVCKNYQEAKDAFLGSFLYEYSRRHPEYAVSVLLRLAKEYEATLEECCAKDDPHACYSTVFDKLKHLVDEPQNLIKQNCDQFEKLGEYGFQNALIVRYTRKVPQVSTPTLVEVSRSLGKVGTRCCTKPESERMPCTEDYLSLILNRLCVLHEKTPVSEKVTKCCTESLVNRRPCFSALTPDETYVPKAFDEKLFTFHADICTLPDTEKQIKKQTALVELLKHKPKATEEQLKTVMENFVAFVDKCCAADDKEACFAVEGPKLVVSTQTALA

Turning to `C=C(C)[C@@H]1CC=C(C(O)C2C=CC3C(=O)N(c4ccccc4)C(=O)C3N2Nc2ccc(C#N)cc2)CC1` (stereo not given in full), the composite z-score in the assay with Albumin (Bos taurus) turned out to be 0.971; in [2], 0.217; in assay [3] it was 0.0963; in assay [4] it was 0.643; in assay [5], 2.46; in assay [6], 0.429. In addition, the composite z-score with Sam68 (KHDRBS1) turned out to be 1.31; in [7], 0.355; in [8], 1.16; in assay [9] it was 0.526; in assay [10], 1.26; in [11] it was 0.423. The composite z-score in assay [12] was found to be 0.999; in assay [13] it was 1.25; in assay [14], 0.13; in the assay on Lefty1, 0.0839; in assay [16] it was 1.32. The composite Z-score in assay [1] was 0.0421 (inactive). For the same compound, the z-score in [15] was -0.517; in assay [17] it was -0.251 (inactive).

Turning to `COCCCNC(=O)[C@@]1(Sc2ccc(C)cc2)CC(=O)N(Cc2ccccc2Cl)[C@@H]1c1ccc(CO)cc1I`, the composite z-score was 0.7 in the assay with Albumin (Bos taurus); -0.145 in [2]; -0.178 in [3]; 0.809 in assay [4]; 0.658 in assay [5]; -0.47 in [6]. Moreover, the composite z-score is -1.22 in the assay on Sam68 (KHDRBS1); -1.05 in assay [7]; -0.556 in assay [8]; 1.32 in [9]; -0.943 in assay [10]; 0.345 in [11]. The composite z-score is -1.49 in assay [12]; -0.242 in assay [13]; -0.765 in [14]; -0.959 in the assay with Lefty1; -0.691 in assay [16]. In [1], the composite Z-score is -0.0202 (inactive). In addition, the figures for the z-score in assay [15] and in [17] were 0.919 and -0.181 (inactive), respectively.

Regarding `CN1C(=O)[C@@H]2[C@@H](CC(COc3ccccc3)=C([C@H](O)CCc3ccccc3)[C@@H]2CO)C1=O`, the composite z-score is -0.112 with Albumin (Bos taurus); -0.0343 in assay [2]; -0.201 in assay [3]; 0.0456 in assay [4]; -0.492 in assay [5]; -0.525 in assay [6]. Besides, the composite z-score with Sam68 (KHDRBS1) was 0.0336; in [7] it was 0.0213; in assay [8] it was -0.0217; in assay [9], -0.203; in assay [10], -0.438; in assay [11], -0.147. Besides, the composite z-score in [12] was -0.163; in assay [13], 0.009; in assay [14], 0.364; in the assay on Lefty1, -0.0412; in [16], 0.488. Also, in [1], the composite Z-score was 0.252 (inactive). Besides, the z-score in assay [15] is 2.02; in assay [17] it was -1.4 (inactive).

For `CCC(CC)C(O)C1C=CC2C(=O)N(c3ccccc3)C(=O)C2N1Nc1ccc([N+](=O)[O-])cc1` (stereo not given), the composite z-score with Albumin (Bos taurus) is 1.01; in assay [2] it was 0.443; in [3], 0.125; in assay [4] it was 0.573; in assay [5], 1.72; in assay [6] it was 1.35. For the same compound, the composite z-score was 1.3 with Sam68 (KHDRBS1); -0.0998 in assay [7]; 1.05 in [8]; 0.838 in assay [9]; 1.23 in assay [10]; 1.19 in [11]. Also, the composite z-score is 0.895 in assay [12]; 0.081 in [13]; -0.348 in assay [14]; 0.138 in the assay on Lefty1; 1.11 in assay [16]. Moreover, the composite Z-score in [1] was 1.13 (inactive). Further, the results for the z-score in [15] and in assay [17] were -1.38 and 1.14 (inactive), respectively.

For `COCCOC(=O)N1C(=O)[C@@]2(c3cc(C#CCNC(N)=O)ccc31)[C@H](c1ccc(O)cc1)N1[C@H](c3ccccc3)[C@H](c3ccccc3)OC(=O)[C@H]1[C@@H]2C(=O)N1CCN(c2ncccn2)CC1`, the composite z-score was 0.678 with Albumin (Bos taurus); 0.344 in [2]; -0.175 in assay [3]; 0.506 in assay [4]; 2.41 in assay [5]; 0.566 in assay [6]. Besides, the composite z-score in the assay with Sam68 (KHDRBS1) was determined as 1.27; in assay [7] it was 0.279; in [8], 1.1; in [9] it was 1.22; in assay [10], 1.2; in assay [11] it was 0.634. Also, the composite z-score stood at 0.865 in [12]; 0.902 in assay [13]; 0.671 in [14]; 0.707 in the assay on Lefty1; 0.991 in assay [16]. Further, the composite Z-score in assay [1] was 0.529 (inactive). Also, the z-score in [15] is -1.91; in assay [17], -0.391 (inactive).

Regarding `[N-]=[N+]=NC[C@H](Cc1ccccc1)NC(=O)c1ccccc1`, the composite z-score is 0.494 with Albumin (Bos taurus); 0.056 in assay [2]; -0.0783 in assay [3]; 0.294 in assay [4]; 0.12 in [5]; -0.0013 in assay [6]. For the same compound, the composite z-score in the assay on Sam68 (KHDRBS1) is -0.258; in assay [7] it was 0.433; in [8], -0.855; in assay [9] it was 0.568; in assay [10], -0.165; in [11], 0.161. For the same compound, the composite z-score in assay [12] was -0.0208; in [13], -0.487; in assay [14], -0.0599; with Lefty1 it was -0.156; in assay [16], 0.736. Also, in [1], the composite Z-score is -0.0662 (inactive). The z-score was 1.21 in [15] and -0.53 (inactive) in [17].
